Screens from PubChem.
IDH1 R132H inh: blocks human mutant IDH1 R132H enzyme; AID 602179; hit rate 0.093% among 390,000; O75874; Potency, µM (series often up to 76.6 µM), most hits filed as inhibitors; IDH1-R132H enzyme, NADPH consumption, diaphorase/resazurin fluorescence; further: nearly all actives have a fitted effect of over 65% in size
Target sequence (O75874 whole entry R132H, stated change not applied): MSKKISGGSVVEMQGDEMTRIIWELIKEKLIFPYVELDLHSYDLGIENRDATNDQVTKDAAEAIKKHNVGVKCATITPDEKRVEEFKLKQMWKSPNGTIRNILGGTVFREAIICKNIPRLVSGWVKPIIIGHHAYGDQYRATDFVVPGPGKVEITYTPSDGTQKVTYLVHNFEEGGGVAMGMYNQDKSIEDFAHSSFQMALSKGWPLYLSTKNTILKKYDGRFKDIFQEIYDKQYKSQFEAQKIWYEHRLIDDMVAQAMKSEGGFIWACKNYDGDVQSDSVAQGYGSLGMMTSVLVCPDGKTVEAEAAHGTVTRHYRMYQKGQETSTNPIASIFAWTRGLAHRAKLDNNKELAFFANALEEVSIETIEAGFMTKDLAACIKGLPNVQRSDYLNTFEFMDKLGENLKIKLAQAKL
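IDH1-R132H (0.5 ug/mL dispensed) in pH 7.5 Tris buffer was preincubated 30 min with compound, then given a substrate mix of 0.016 mM NADPH and 2 mM alpha-KG for 80 min at room temperature; remaining NADPH was read by diaphorase/resazurin fluorescence.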
Nrf2 block: Nrf2 pathway inhibition. hit rate 2.1% among 360,000. A549 ARE-Fluc reporter, luciferase luminescence, 18-24 h. Potency, µM (highest dose often 46 µM), usual class: inhibitors; further: nearly all actives have a fitted effect of over 60% in size
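Cells were seeded and rested 2 h, then exposed to compounds for 18-24 h. CellTiter-Fluor was read first as a viability measure. BugLite was added 15 min before the final luminescent read of ARE-luciferase activity in A549 cells.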
Nrf2 activator: Nrf2 pathway activation; hit rate 0.31% among 410,000; AREc32 ARE-luciferase reporter (MCF7-derived line), luminescence, 24 h; Potency, µM (series often up to 46.1 µM), usual class: activators; AID 624171; further: nearly all actives have a fitted effect of over 65% in size
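Reporter line AREc32 (ARE-Fluc), seeded overnight in OPTI-MEM with 5% FBS; compound pin-transferred, 24 hr at 37 deg C, 5% CO2; luminescent read-out.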
ALOX12 inh: blocks human arachidonate 12S-lipoxygenase. P18054. purified 12hLO, xylenol orange hydroperoxide absorbance. Potency, µM (series often up to 108 µM), actives largely listed as inhibitors. hit rate 1.1% among 580,000. AID 1671190
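Hydroperoxide product was detected by ferrous iron/xylenol orange as the 573 to 405 nm absorbance ratio. Arachidonic acid at 40 uM (final) was turned over for 30 min at room temperature by 150 nM human 12hLO, pH 7.0 Hepes buffer, after 15 min compound preincubation.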
A549 viability: counter-screen for Nrf2 inhibitors: cytotoxicity in A549 cells; Potency, µM (titrated, usually from 46 µM), hits mostly inhibitors; AID 504648; hit rate 0.16% among 390,000; A549 ARE-Fluc cells, CellTiter-Fluor viability, 18-24 h
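A549 ARE_Fluc cells in 5% FBS OPTI-MEM were exposed to compounds in concentration-response for 18-24 h at 37 deg C. Viability was read by CellTiter-Fluor fluorescence (Ex 405/Em 525) after 30 min, before the luciferase read.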
LDHA inh: LDHA (human) enzyme inhibition. P00338. purified LDHA, NADH/diaphorase-resazurin fluorescence; stronger effect = lower value. activity change, % (values are at about 110 or 230 µM). hit rate 0.15% among 480,000. AID 1347041; in the data active means activity change below about -30%; inconclusive means mostly about -25% to -30%
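LDH5 2 nM; NADH 0.06 mM, pyruvate 0.2 mM; 200 mM Tris pH 7.4, EDTA, Tween-20; 5 min RT. Detection: diaphorase 0.133 mg/mL + resazurin 37 µM, fluorescence ex540/em590 at 0 and 20 min; normalized to enzyme-free and DMSO wells.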
Numbers stand for hits; . = inactive; ? = inconclusive; / = no result shown; ! = not confirmed by another sample. Hits are enriched below; roughly 2.7% of the tested compounds scored in any of these assays. Unless noted, the call rests on the fitted dose curve; in most records, active means well fitted curve in the direction sought with a large enough effect; inconclusive means small, poorly fitted or top-dose-only effect, or another doubt; inactive means no such curve, though single readings can be large; an effect the other way counts as inactive or inconclusive.

SMILES | IDH1 R132H inh | Nrf2 block | Nrf2 activator | ALOX12 inh | A549 viability | LDHA inh
S=C(NCCCc1ccccc1)Nc1ccc(Br)cc1Cl | / | / | / | 44.7µM | / | .
O=C(N[C@@H]1CN(Cc2ccc3cc[nH]c3c2)C[C@H]1CO)c1ccccc1 | / | / | / | 28.2µM | / | /
COc1ccc(CNC(=O)c2cc3c(s2)CCN(C(=O)c2ccccc2)C3)cc1OC | / | / | / | . | / | /
Cc1ccc(Nc2c([N+](=O)[O-])c(=O)oc3ccccc23)cc1 | . | 18µM | ? | . | ? | .
NC(=NCCc1c[nH]c2ccccc12)NS(=O)(=O)c1ccc2ccccc2c1 | . | 16.4µM | . | . | ? | .
COc1ccc2c(C)c(CCC(=O)N3CCN(C(C)=O)CC3)c(=O)oc2c1 | / | / | / | ? | / | .
Cc1ccc(N/N=C(\C#N)C(N)=S)cc1C | . | . | . | 2µM | ? | .
O=C(C1=C(O)C(=O)N(c2nncs2)C1c1ccccc1)c1cccs1 (stereo not drawn) | / | / | / | 0.56µM | / | .
Cc1cccc(NC(=O)CC2CCCN(c3cnn(CC4CC4)c(=O)c3)C2)c1 (stereo not drawn) | / | / | / | . | / | /
CCCn1nc(C(=O)OCc2nc(-c3ccccc3)no2)c2ccccc2c1=O | / | / | / | ? | / | .
O=S(=O)(Nc1ccc(C(O)(C(F)(F)F)C(F)(F)F)cc1)c1cccc2ccccc12 | / | / | . | 44.7µM | / | .
Cc1noc(C)c1-c1nc(N2CCOCC2)c2ccccc2n1 | / | / | / | 40µM | / | /
CCOC(=O)c1ccc(N=c2ssnc2Cl)cc1 | . | ? | . | 2.2µM | . | .
O=C(Nc1ccc(-n2cccn2)c(F)c1)C1CCCN(C(=O)c2ccoc2)C1 (stereo not drawn) | / | / | / | . | / | -31
Cc1c(C(=O)OC(C)C)sc(NC(=O)C2c3ccccc3Oc3ccccc32)c1C#N | / | / | / | . | / | .
CCOC(=O)C1=C(NC(=S)NC(=O)c2ccccc2)c2ccccc2CC1(C)CC (stereo not drawn) | . | ? | . | 16µM | ? | .
COCCn1c(SCc2ccc(OC)c(F)c2)nnc1-c1ccc(Cl)cc1 | / | / | / | ? | / | .
C=C(C)Cn1c(SC(C)C)nc2c1c(=O)[nH]c(=O)n2C | / | / | / | . | / | .
CC1=C(C(=O)OC(C)C(C)(C)C)C(c2ccc(Cl)cc2)NC(=O)N1 (stereo not drawn) | / | / | / | . | / | .
CC(C)(C)c1ccc(C(=O)NCC2CCCN2S(=O)(=O)c2ccccc2)cc1 (stereo not drawn) | . | 21µM | . | . | . | .
O=C(Nc1c(-c2ccc3c(c2)OCO3)[nH][nH]c1=O)c1ccccc1 | / | / | . | 28µM | / | .
Cc1oc(-c2nc(C#N)c(N3CCOCC3)o2)cc1S(=O)(=O)N1CCCCC1 | / | / | / | . | / | .
CC(C)CNC(=O)COc1ccc(Sc2ccc(OCC(=O)NCC(C)C)cc2)cc1 | . | ? | . | . | . | .
OCCOCCNc1ncnc2c1cnn2-c1ccc(Cl)cc1 | . | / | . | . | . | .
CCc1ccc(/C=C2\SC(=S)N(CCC(=O)Nc3cc(C)on3)C2=O)cc1 | . | 6.51µM | . | . | . | .
SMILES | IDH1 R132H inh | Nrf2 block | Nrf2 activator | ALOX12 inh | A549 viability | LDHA inh
Cc1cc(Br)ccc1NC(=O)CNC(=O)c1cc2ccccc2oc1=O | / | / | / | ? | / | .
O=C(NCCCNC(=O)c1ccc(Cl)cc1Cl)c1nc2ccccc2c(=O)[nH]1 | / | / | / | . | / | .
CC(=O)N1c2ccc(S(=O)(=O)N3CCCC(C(=O)N4CCC(C)CC4)C3)cc2CC1C (stereo not drawn) | . | 20.6µM | . | . | . | .
O=C(CN1C(=O)COc2ccc(Cl)cc21)Nc1ccc(F)cc1 | . | . | . | . | . | .
CC(=O)Oc1ccc2nonc2c1OC(C)=O | / | . | / | / | . | .
O=C(Nc1ccc2oc(-c3ccccc3)nc2c1)c1ccc2c(c1)OCCO2 | . | 9.2µM | . | . | ? | .
COCCCNC(=O)NC(=O)CSc1cc(C)c2cccc(C)c2n1 | / | / | / | ? | / | .
O=C(c1ccc(Cl)c(S(=O)(=O)N2CCCCCC2)c1)N1CCN(c2ccccc2O)CC1 | . | 18µM | . | . | . | .
O=C(Nc1ccccc1SC(=O)c1ccccc1)c1ccccc1 | . | / | ? | 5.62µM | / | .
CC(=O)N1CCc2cc(S(=O)(=O)NCCC(=O)N3CCc4ccccc4C3)ccc21 | . | 13µM | . | / | . | .
COc1ccccc1NC(=O)COC(=O)c1cc(C)nc2ccccc12 | . | . | . | ? | . | .
C=C(C)CN=c1scc(C)n1/N=C/c1ccco1 | . | . | 12.6µM | . | . | .
O=C(COc1ccc(Br)cc1)Nc1ccc(CN2CCOCC2)cc1 | . | 23.1µM | . | . | . | .
S=C1NCCc2ccccc2C1c1ccccc1 (stereo not drawn) | . | . | . | 35µM | . | .
CN1C(=O)Cc2cc(-c3csc(NC(C)(C)C)n3)ccc21 | / | / | / | 11µM | / | .
Fc1ccc(CCNC(=S)Nc2ccc(Oc3ccccc3)cc2)cc1 | / | / | / | 22.4µM | / | .
CC(C)C[C@@H](COCc1ccc(C(F)(F)F)cc1)N1CCN(C(=O)c2ccc(C(F)(F)F)cc2)CCC1=O | / | / | . | ? | / | .
CCOC(=O)c1sc(NC(=O)CSc2n[nH]c(-c3ccccc3)n2)c(C#N)c1C | . | 23µM | . | ? | . | .
FC(F)(F)c1cccc(/C=N/N=C(c2ccccc2)c2ccccc2)c1 | / | / | / | . | / | .
COC(=O)C1=C(C)N(Cc2ccc(Br)cc2)C(=S)NC1c1cccc(F)c1 (stereo not drawn) | / | / | / | 35µM | / | /
O=C1CC(c2ccc(Cl)cc2)CC(=O)C1CS(=O)(=O)c1ccccc1 (stereo not drawn) | . | . | . | 35µM | . | .
CC(=O)NNC(=S)Nc1ccc(C)c(C)c1 | / | / | / | . | / | .
Cc1ccc(-c2noc(CNC(=O)Nc3ccccc3)n2)cc1 | / | / | / | . | / | .
Clc1ccccc1-c1nnc2sc(-c3ccncc3)nn12 | . | . | . | . | . | .
COc1ccc(CC(=O)n2nc(-c3cccc(C)c3)nc2N)cc1 | / | / | / | . | / | .
SMILES | IDH1 R132H inh | Nrf2 block | Nrf2 activator | ALOX12 inh | A549 viability | LDHA inh
N/C(=N\OC(=O)/C=C/c1ccccc1Cl)c1cccnc1 | . | ? | 15.8µM | ? | . | .
COC(=O)CCSc1nc(N2CCOCC2)c2c(c1C#N)CC(C)(C)OC2 | . | ? | . | . | . | .
CCOC(=O)c1[nH]c(=S)n(Cc2ccccc2)c1C(=O)OCC | . | . | . | ? | . | .
CCc1noc(C)c1C(=O)Oc1ccc(N(C)S(=O)(=O)c2ccccc2)cc1 | . | 16µM | . | . | . | .
O=C(O)c1ccc2c(c1)CC(=O)N2Cc1ccc(F)cc1 | / | / | / | 11.2µM | / | /
Cc1cc(C(=O)N2CCCc3cc(C(F)(F)F)ccc32)c2ccccc2n1 | / | / | / | ? | / | .
Cc1cc(OC(=O)c2ccccc2Cl)c([N+](=O)[O-])c(=O)[nH]1 | . | . | . | 39.8µM | . | .
